Screens from PubChem.
CYP2C9 activ: CYP2C9 (human) activation; P11712; recombinant CYP2C9, luciferin-H conversion, luminescence; active compounds read high; factor 1 = untreated enzyme, 0 = blocked; activation factor at 5 µM; actives 1.4% (n = 96,000); AID 1024;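 active = activation factor of 2 or more for CYP2C9 at a 5 µM dose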;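 note: 0 = sulfaphenazole-blocked wells and 1 = vehicle-only wells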
CYP2C19 activ: increases human CYP2C19 enzyme activity. P33261. recombinant CYP2C19, luciferin-H EGE luminescence; active compounds read high; 0 = fully inhibited enzyme, 1 = untreated enzyme. activation factor at 5 µM. 96,000 tested, under 10 active. AID 1025;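 active = activation factor of at least 2 at 5 µM in the primary screen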;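 note: 0 = wells with 2.5 mM tranylcypromine and 1 = vehicle-only wells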
Target sequence (P33261 whole entry, looked up): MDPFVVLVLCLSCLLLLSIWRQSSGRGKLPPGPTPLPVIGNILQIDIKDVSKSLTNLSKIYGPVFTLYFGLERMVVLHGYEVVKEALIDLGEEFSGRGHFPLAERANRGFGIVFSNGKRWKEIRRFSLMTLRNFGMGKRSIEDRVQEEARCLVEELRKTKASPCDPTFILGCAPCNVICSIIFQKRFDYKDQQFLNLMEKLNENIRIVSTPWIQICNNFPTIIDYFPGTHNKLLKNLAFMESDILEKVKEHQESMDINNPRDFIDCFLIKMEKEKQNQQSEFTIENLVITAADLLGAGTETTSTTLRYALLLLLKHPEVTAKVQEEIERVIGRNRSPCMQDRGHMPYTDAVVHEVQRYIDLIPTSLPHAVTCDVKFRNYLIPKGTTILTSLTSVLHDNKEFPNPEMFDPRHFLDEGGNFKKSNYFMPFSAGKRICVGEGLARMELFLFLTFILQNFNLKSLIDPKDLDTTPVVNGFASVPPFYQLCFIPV
MRP resist rev: MRP-mediated drug resistance reversal. AID 602. H69AR cells + 2 uM doxorubicin, CellTiter-Glo, 72 h. actives 0.04% (n = 85,000). differential viability (reversal), % at 10 µM;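 active = viability drop by adding the cancer drug above about 55%, with treated viability meeting a 40% cutoff, limit read from the data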;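 note: viability without doxorubicin minus viability with 2 µM doxorubicin for each compound; larger differential means the compound sensitizes cells more to doxorubicin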
MRP1 act: activators of MRP-1; H69AR cells + doxorubicin, viability rescue, CellTiter-Glo; viability increase, % at 10 µM; actives 0.61% (n = 140,000); AID 799;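 active = viability gain under doxorubicin at or above a set limit, the compound median plus 3 SD, cut at about 4.7% in these data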;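 note: MRP-1 overexpressing cells given doxorubicin 25 µM after compound pretreatment; 18-22 h compound pretreatment then 72 h with doxorubicin before readout; 0% = doxorubicin-only wells and 100% = vehicle-treated cells without doxorubicin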
CYP2C9 inh: inhibitors of human CYP2C9. inhibition, % at 5 µM. actives 20% (n = 96,000). CYP2C9 Supersomes, luciferin-H conversion, luminescence;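 active = blocking of liver enzyme CYP2C9 beyond about 50% at 5 µM, limit read from the data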
CYP2C19 inhib: inhibitors of human CYP2C19; P33261; CYP2C19 Supersomes, luciferin-H EGE luminescence, 30 min; inhibition, % at 5 µM; actives 21% (n = 96,000); AID 778;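 active = CYP2C19 inhibition above a set limit at 5 µM in the primary screen, cut at about 50% in these data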;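 note: plate controls were negative control wells for no effect and 2.5 mM tranylcypromine positive control for full effect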
* = called active by the depositor; . = not tested or not shown. In the library only some 21% were active in any assay of this set; here they are far more common.

SMILES	CYP2C9 activ	CYP2C19 activ	MRP resist rev	MRP1 act	CYP2C9 inh	CYP2C19 inhib
CC(C)(O)C1=NOC(c2ccccc2)C1 (stereo not drawn)	1	1	6.5	-1.8	-2.9	-3.9
CCn1c(Cc2ccccc2)nnc1SCC(=O)Nc1nc(C)cs1	.	.	4.0	-2.9	.	.
CS(=O)(=O)N(CC(=O)NCc1ccc2c(c1)OCO2)Cc1ccccc1	0.7	0.4	6.2	-3.2	34.3	62.1*
CC1CN(c2nc3c(c(=O)n(C)c(=O)n3C)n2Cc2c(Cl)cccc2Cl)CC(C)O1 (stereo not drawn)	.	.	10.6	.	.	.
CNC(=O)c1ccsc1NC(=O)CN1C(=O)CCC1=O	.	.	-18.5	.	.	.
Cn1c(=O)oc2cc(S(=O)(=O)N3CCCC(C(=O)NCc4ccc5c(c4)OCO5)C3)ccc21 (stereo not drawn)	0.3	0.9	7.5	-2.2	67.8*	7.5
COCCN(CC(=O)NC1CCCCC1)C(=O)CSc1nc2ccccc2o1	0.5	0.1	.	-1.3	46.4	92.1*
CCOC(=O)C1=C(N)n2c(s/c(=C\c3cccnc3)c2=O)=C(C#N)C1c1cccnc1 (stereo not drawn)	.	.	-3.6	.	.	.
O=C(c1cccnc1)N1CCN(c2ccc(Cl)cc2)CC1	.	.	.	-1.8	.	.
CCOC(=O)c1[nH]c2ccc(Br)cc2c1NC(=O)CCN1CCC(C)CC1	0.8	0.4	0.7	-3.1	24.0	58.2*
O=C(CSc1nc2ccccc2[nH]1)N1CCN(c2ccccc2)CC1	0.6	0.5	18.8	0.0	43.5	49.5
C=CCC1(O)C(=O)N2C(=C1C(=O)N1CCOCC1)c1ccccc1CC2(C)C (stereo not drawn)	0.9	0.9	0.8	-0.6	10.7	5.2
O=[N+]([O-])c1ccc(N2CCN(S(=O)(=O)c3ccc(Cl)cc3)CC2)cc1NCc1cccnc1	0.5	1	.	-0.8	53.0*	4.8
COc1ccccc1-n1c(SCC(=O)c2ccc(O)cc2O)nc2cc([N+](=O)[O-])ccc21	.	.	.	-2.9	.	.
O=C(Cn1[nH]c(=O)c2ccccc2c1=O)N1CC=C(c2ccccc2)CC1	0.3	0.2	8.5	0.0	67.1*	80.6*
CS(=O)(=O)NCCSc1nnnn1-c1ccccc1	1.2	0.5	11.6	-0.7	-16.7	51.5*
CCCC(C)NC(=O)c1nc(-c2ccccc2)n(-c2ccccc2)n1 (stereo not drawn)	0.1	0.7	7.2	-3.2	85.8*	33.4
Cc1nn(-c2ccccn2)c2c1C(c1c(F)cccc1Cl)C1=C(N2)c2ccccc2C1=O (stereo not drawn)	.	.	.	-1.4	.	.
Cc1ccc(C=Nc2ccc(N(C)C)cc2)o1	0.6	0.5	64.8*	-2.1	43.5	52.5*
COc1ccc(NC(=O)CSc2nc(N)c3cc4c(nc3n2)CCCC4)c(OC)c1	0.2	0.8	.	-3.9	80.8*	22.0
CCOC(=O)C1=C(C)N=C2SC(C)C(=O)N2C1c1ccc(OC(C)=O)c(OCC)c1 (stereo not drawn)	0.4	0.3	1.5	4.3	63.0*	65.2*
COc1ccc(S(=O)(=O)N(C)CC(=O)Nc2ccccc2C(F)(F)F)cc1	1.9	0.2	-3.8	-0.5	-92.6	81.4*
CCn1c(-c2ccccc2)c[nH]c1=S	0.7	0.4	16.9	-3.3	31.4	58.4*
CCOC(=O)CSc1nc(N)c(C#N)c(-c2ccc(OC)cc2)c1C#N	0.5	0.4	2.8	0.7	45.1	60.1*
CCN(C(=O)Cc1c(C(=O)O)[nH]c2ccccc12)c1cc(OC)ccc1OC	0.9	1.2	.	-1.0	13.9	-17.9
SMILES	CYP2C9 activ	CYP2C19 activ	MRP resist rev	MRP1 act	CYP2C9 inh	CYP2C19 inhib
O=C(CNS(=O)(=O)c1ccc(Br)s1)Nc1ccc2c(c1)OCCO2	0.3	0.8	-5.6	-1.2	75.0*	19.0
O=C1CC(c2ccco2)Cc2nc(N3CCc4ccccc4C3)ncc21 (stereo not drawn)	0	0.1	8.3	-1.5	97.8*	95.0*
c1ccn2c(SCc3ccc4c(c3)OCO4)nnc2c1	0.9	0.3	-0.9	-0.5	8.1	65.3*
CC(C)c1ccc2c(c1)[C@H]1OCC[C@H]1[C@@H](c1cccs1)N2	.	.	.	-3.0	.	.
O=c1[nH]ncc2c3ccccc3n(Cc3ccccc3F)c12	0.9	1	.	-2.7	5.7	0.8
N#C/C(C(=O)NCc1ccccc1)=C1/N=C(NC(=O)c2cccs2)c2ccccc21	.	.	.	-4.4	.	.
Cc1ccc2nc(SCC(=O)N3CCOCC3)[nH]c2c1	0.9	0.3	-7.2	0.4	8.9	68.3*
Fc1c(F)c(C(F)(F)F)c(F)c(F)c1N/N=C\c1cccs1	0.9	1	10.5	-1.8	5.3	1.6
CCCN(CC(=O)Nc1cc(Cl)ccc1Cl)C(=O)/C=C/c1ccco1	.	.	.	-2.0	.	.
Cc1c(C(=O)Nc2ccncc2)sc2nc(-c3ccccc3)cn12	0.2	0.5	-0.5	-2.7	79.2*	47.0
CCN(C(=O)CCCC(=O)N(CC)c1ccccc1)c1ccccc1	.	.	.	-0.7	.	.
Cc1cccc(-n2c(CNC(=O)c3ccc(S(=O)(=O)N4CCCC4)cc3)n[nH]c2=S)c1	0.9	0.5	-5.0	0.9	5.2	53.0*
CCN1C(=O)c2cccc3c(NC(=O)c4ccc(S(=O)(=O)N(C)C)cc4)ccc1c23	0.6	0.9	.	-4.6	36.5	12.6
CC(C)c1cccc(C(C)C)c1NC(=O)c1ccc(OCC(=O)NCc2ccccc2)cc1	.	.	.	-5.3	.	.
COc1ccc(C(=O)Nc2nc3ccccc3[nH]2)cc1OC	.	.	64.1*	-3.3	.	.
Cc1ccccc1-c1noc(-c2ccccc2C(=O)N2CCCC2)n1	0.2	0.4	11.3	-0.8	83.8*	63.4*
CC1(C)CC(=O)C=C(NC2CCS(=O)(=O)C2)C1 (stereo not drawn)	.	.	42.8	.	.	.
N#CCCn1c(SCC(=O)Nc2ccc(N3CCOCC3)cc2)nc2ccccc21	.	.	.	0.0	.	.
Cc1cc(NC(=O)CSc2nc3cc4c(cc3c(=O)n2CCc2ccccc2)OCO4)no1	0.5	0.4	-5.3	-1.4	45.7	58.8*
Cc1ccc(CNC(=O)C2(C)Oc3ccccc3NC2=O)cc1 (stereo not drawn)	0.1	0.2	1.2	-0.1	90.3*	79.2*
CCOC(=O)c1ccccc1NC(=O)CSc1nnnn1C	.	.	6.7	-0.6	.	.
Cc1nc(Sc2nnnn2-c2ccccc2)c(C#N)c(C)c1C	0.9	0.4	2.2	-1.3	10.8	58.9*
Cc1ccc(C(C(=O)NC2CCCC2)N(C(=O)CCC(=O)Nc2cc(C)on2)c2ccccc2)cc1 (stereo not drawn)	.	.	-0.2	-0.5	.	.
O=C(c1cccc(F)c1)N1CCC(N2CCOCC2)CC1	0.9	0.4	16.4	-0.3	10.6	56.1*
CC(C(=O)N1CCCc2ccccc21)N1C(=O)c2ccccc2C1=O (stereo not drawn)	.	.	-5.3	-0.9	.	.
S=c1[nH]nc(Cc2sc(-c3ccccc3)nc2-c2ccccc2)o1	0.4	0.9	7.0	-3.6	63.7*	14.3
CCc1ccc(NC2CC(=O)N(c3ccc(OC)cc3OC)C2=O)cc1 (stereo not drawn)	1	0.9	15.0	-0.8	-1.2	11.6
COc1ccc(NC(=O)c2ccccc2NC(=O)C2CCCO2)cc1 (stereo not drawn)	0.2	0.5	-0.4	-0.5	80.0*	50.2*
CN(c1ccc(C(=O)O)cc1)S(=O)(=O)c1ccc(Cl)cc1	1.1	1.1	16.9	-1.3	-8.5	-6.8
